According to PubChem BioAssay (NCI):
Several values for one entry are separate records, joined by “and”; a condition that tells them apart may be missing. Identical values can stand only once. This is part of a sample that, as a whole, favours compounds with a hit. Of some 79,000 tested, about 15% had one in any assay. Unmarked numbers belong to inactive results. Activity calls are given as the source filed them. Cut-off read from the data, not from the text of the source: active = growth inhibition above about 70%; inactive = the rest.

Assay: NCI Yeast Anticancer Drug Screen. Data for the cln2 rad14 strain (AID 165);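 note: 0% = growth equal to vehicle treated cultures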
Settings: S. cerevisiae cln2 rad14 strain, at 50.0 µM, stronger effect = higher value
Outline: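 Test compounds were added to cln2 rad14 yeast cultures; inhibition of growth was then determined by comparison with vehicle treatment.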

| SMILES | growth inhibition |
| --- | --- |
| CN(C)CC(CN1CCCC1)C(=O)c1ccccc1 (stereo not given) | 11.2% |
| COc1ccc(/C(Cl)=C(/c2ccc(O)cc2)c2ccc(OCCN(C)C)cc2)cc1 | 89.3% (active) |
| CCCCCC(Oc1ccc(Cl)cc1)C(=O)O (stereo not given) | 75.5% (active) |
| N#CSC#CCCC#CSC#N | 92.9% (active) |
| c1ccc(-c2cc(CN3CCOCC3)c(-c3ccccc3)o2)cc1 | 56.4% |
| CC(=O)Nc1c([N+](=O)[O-])cc2c3c(cccc13)C=C2 | 74.9% (active) |
| CCOc1nc(N)nc(C)c1N=Nc1ccc(Br)cc1 | -9.65% |
| C=CC1(NC(=O)c2ccccc2)CCC(C(C)(C)C)CC1 (stereo not given) | 10.6% |
| Cc1cccc2ccc3cc(CC(=O)O)c4cccc(C)c4c3c12 | 99.5% (active) |
| CC(=O)OC1COC(SC(=N)N)C(OC(C)=O)C1OC(C)=O (stereo not given) | 19.6% and -30.5% and -41.8% |
| CCCCSc1nc2c([nH]1)c(=S)n(C)c(=S)n2C | 69.7% |
| COC(=O)c1ccccc1CC(Cc1ccc2c(c1)CCC2)C(=O)OC (stereo not given) | 13.7% |
| Nc1ccc(S(=O)(=O)O)c2ccccc12 | 6.25% and -52.1% and -17.6% |
| COc1ccccc1/C=C1\NC(=S)N(/C=C2\C(=O)Oc3ccccc3C2=O)C1=O | 64.7% |
| CC12C(=O)OC(=O)C1C1c3ccccc3C2c2ccccc21 (stereo not given) | 86.8% (active) |
| CSc1ccccc1C(=O)O | -32.9% and -15.8% and 17.3% |
| CCOC(=O)C(F)C(Br)C(=O)OCC (stereo not given) | 89.8% (active) |
| CCCCCCCCCCCCCCCCC/C=N\NC(=O)CCCC(=O)N/N=C/CCCCCCCCCCCCCCCCC | 99% (active) |

| SMILES | growth inhibition |
| --- | --- |
| CC(C(=O)NN)C(O)C(C)(C)O (stereo not given) | -47.5% |
| COC(=O)C1C2CC3c4[nH]c5cc(OC)c(Br)cc5c4CCN3CC2CC(OC(=O)c2cc(OC)c(OC)c(OC)c2)C1OC (stereo not given) | 84.3% (active) |
| OCC(O)C(O)C(O)C(O)CNCC(O)C(O)C(O)C(O)CO (stereo not given) | -6.2% and -7.7% and -3.1% |
| CCCN(CCC)C(=S)N/N=C/c1cccc(C)n1 | 93.1% (active) |
| Cc1cccc2c1Oc1ccccc1C2N1C(=O)/C(=C/c2cccs2)SC1=S (stereo not given) | 72.2% (active) |
| COc1ccc(OC(C)=O)c2c1CCC=CC2=O | 57% |
| Cc1ccc(S(=O)(=O)OCC(O)C(O)COS(=O)(=O)c2ccc(C)cc2)cc1 (stereo not given) | 11.1% and -21.9% and -13.5% |
| COC(=O)CSc1nc2[nH]c(SC)c(C(N)=O)c2c(=O)n1-c1ccccc1 | 46.2% |
| NCC(=O)NC(CO)C(=O)O (stereo not given) | -34.1% and -5.75% and -10.1% |
| O=C(Nc1ccc(Cl)c(Cl)c1Cl)Oc1c(Cl)c(Cl)c(Cl)c(Cl)c1Cl | 99.2% (active) |
| COC1OC2COC(c3ccccc3)OC2C(O)C1O (stereo not given) | -29.2% and -46% and -45.3% |
| COc1ccc(CCCC(=O)O)c2c(OC)cccc12 | 72.2% (active) |
| FC(F)(F)c1ccc(Nc2ccc(C(F)(F)F)cc2)cc1 | 99.6% (active) |
| O=C(c1ccccc1)C(Br)CCCC(Br)C(=O)c1ccccc1 (stereo not given) | 67.2% |
| CC1(C)c2ccccc2Cc2cc3ccccc3nc21 | 25.2% |
| OC(c1ccccc1)C(O)c1ccccc1 (stereo not given) | -9.15% and -19.2% and 9.15% |
| COc1ccc2c(c1)[n+]([O-])c(-c1ccc(Cl)c(Cl)c1)c(N)[n+]2[O-] | 99.3% (active) |
